This is an account of results in the antibiotic and cytotoxicity screens of Wong et al. (2023).

Structures are written as SMILES. Out of some 39,000 compounds screened, about 1,500 (3.8%) were called active. The sample as a whole holds a higher share of actives than the screen did.

For the test, the system named is HSkMC (human skeletal muscle cells). Description: cytotoxicity call (relative viability < 0.9). The note with it: 10 µM.
`C[C@@H]1CCCCO[C@@H](CN(C)Cc2ccccc2)[C@H](C)CN([C@@H](C)CO)C(=O)c2cc(NC(=O)c3ccncc3)ccc2O1`: the cytotoxicity call is “inactive”.
The same measure for `CC(C)(ON=C(C(=O)NC1C(=O)N2C(C(=O)[O-])=C(C[n+]3ccccc3)CSC12)c1csc(N)n1)C(=O)O` (stereo not given): “inactive”.
On to `C[C@H](CO)N1C[C@H](C)[C@H](CN(C)Cc2ccc(Cl)c(Cl)c2)Oc2ccc(NC(=O)Nc3ccc(C(F)(F)F)cc3)cc2CC1=O`, for which the cytotoxicity call was “active”.
The same measure for `C[C@H]1CN([C@@H](C)CO)C(=O)c2cc(NC(=O)Cn3cnnn3)ccc2O[C@H]1CN(C)C(=O)Nc1ccccc1`: “inactive”; for `Cc1ccc2oc(=O)cc(Cl)c2c1`: “inactive”.
With `CC(C)NC(=O)N(C)C[C@@H]1Oc2ccc(NC(=O)C3CCCCC3)cc2C(=O)N([C@@H](C)CO)C[C@H]1C` the entry was “inactive”; with `C#CC1(OC(C)=O)CCC2C3CCC4=CC(OC(C)=O)CCC4C3CCC21C` (stereo not given), “inactive”; with `CC1OC(OC2C(O)CC(OC3C(O)CC(OC4CCC5(C)C(CCC6C5CC(O)C5(C)C(C7=CC(=O)OC7)CCC65O)C4)OC3C)OC2C)CC(O)C1O` (stereo not given), “active”.
The same measure for `CCCNC(=O)N[C@H]1CC[C@@H](CC(=O)N2CCN(C)CC2)O[C@@H]1CO`: “inactive”; for `C[C@H]1CN([C@@H](C)CO)C(=O)Cc2cc(NC(=O)Nc3ccc(C(F)(F)F)cc3)ccc2O[C@@H]1CN(C)Cc1ccncc1`: “inactive”; for `COc1cc2nc(N3CCN(C(=O)C4CCCO4)CC3)nc(N)c2cc1OC.Cl` (stereo not given): “inactive”.
For `CCn1cc(-c2ccnc3[nH]c(-c4cccc(CN(C)C)c4)cc23)c(-c2ccc(NC(=O)N(C)C)cc2)n1`, the cytotoxicity call is “active”.
In the case of `C[C@H]1CN([C@@H](C)CO)C(=O)c2cc(NS(=O)(=O)c3ccc(Cl)cc3)ccc2O[C@H]1CN(C)Cc1ccc(-c2ccccc2)cc1`, the cytotoxicity call was “inactive”.
The same measure for `Cc1ccc(CSc2nnc(CCN)o2)cc1`: “inactive”; for `C[C@@H]1CCCCO[C@@H](CN(C)S(=O)(=O)c2ccc(F)cc2)[C@@H](C)CN([C@@H](C)CO)C(=O)c2cc(NC(=O)NC3CCCCC3)ccc2O1`: “inactive”.
With `C=CCC[C@H](Cc1ccc(F)cc1)C(=O)OC[C@H](Cc1c[nH]c2ccccc12)NC(=O)[C@H](CC=C)CC(=O)N(CCO)Cc1ccccc1` the entry was “inactive”.
As to `COc1ccc(CN(C)C[C@@H]2OCCCC[C@H](C)Oc3ccc(NC(=O)Nc4cccc5ccccc45)cc3C(=O)N([C@H](C)CO)C[C@H]2C)cc1`, the cytotoxicity call is “active”.
With `CC(C)C[C@H](NC(=O)[C@@H](Cc1c[nH]c2ccccc12)NC(=O)[C@H](Cc1ccc(O)cc1)NC(=O)[C@H](CO)NC(=O)[C@H](Cc1c[nH]c2ccccc12)NC(=O)[C@H](Cc1cnc[nH]1)NC(=O)[C@@H]1CCC(=O)N1)C(=O)N[C@@H](CCCNC(=N)N)C(=O)N1CCC[C@H]1C(=O)NCC(N)=O` the entry was “inactive”; with `C[C@H]1CN([C@@H](C)CO)C(=O)Cc2cc(NC(=O)Nc3ccc(C(F)(F)F)cc3)ccc2O[C@H]1CN(C)S(=O)(=O)c1ccc(Cl)cc1`, “active”.
The same measure for `CCc1cccc(NC(=O)O[C@H]2[C@H](OC(=O)Nc3ccccc3-c3ccccc3)[C@H](OC(=O)Nc3ccccc3-c3ccccc3)[C@@H](OC)O[C@@H]2CO)c1`: “inactive”; for `Cc1noc(C)c1S(=O)(=O)Nc1cccc2c1O[C@H](CN(C)CC1CC1)[C@H](C)CN([C@H](C)CO)C2=O`: “inactive”.
With `C[C@H](CO)N1C[C@H](C)[C@@H](CN(C)C(=O)Nc2ccc(C(F)(F)F)cc2)Oc2c(NS(C)(=O)=O)cccc2C1=O` the entry was “inactive”.
Consider `C[C@@H]1CN([C@@H](C)CO)C(=O)c2cccc(NC(=O)Nc3ccccc3)c2O[C@@H]1CN(C)Cc1ccc(C(F)(F)F)cc1`, for which the cytotoxicity call was “inactive”.
The same measure for `C[C@@H]1CN([C@@H](C)CO)S(=O)(=O)c2ccc(-c3cncnc3)cc2O[C@@H]1CN(C)C(=O)C1CCCCC1`: “inactive”; for `C[C@@H]1CN([C@@H](C)CO)C(=O)c2cccc(NC(=O)Nc3cccc4ccccc34)c2O[C@H]1CN(C)S(=O)(=O)c1ccc(F)cc1`: “inactive”.
Turning to `COc1ccc(S(=O)(=O)N(C)C[C@H]2Oc3ccc(NC(=O)CCN4CCOCC4)cc3C(=O)N([C@H](C)CO)C[C@H]2C)cc1`, the cytotoxicity call is “inactive”.
`COc1ccc(S(=O)(=O)Nc2ccc3c(c2)CC(=O)N([C@@H](C)CO)C[C@@H](C)[C@@H](CN(C)Cc2ccc(Cl)c(Cl)c2)O3)cc1`: the cytotoxicity call is “active”.
With `C[C@@H]1CN([C@H](C)CO)C(=O)Cc2cc(NC(=O)Nc3cccc4ccccc34)ccc2O[C@H]1CN(C)Cc1ccc(-c2ccccc2)cc1` the entry was “inactive”; with `Cn1c(=O)[nH]c(=O)c2c1nc(N1CCN(CCO)CC1)n2CC(=O)c1ccccc1`, “inactive”.
On to `C[C@@H]1CN([C@H](C)CO)C(=O)c2cc(NC(=O)Nc3ccc(C(F)(F)F)cc3)ccc2O[C@@H](C)CCCCO[C@@H]1CN(C)Cc1ccc(C(F)(F)F)cc1`, for which the cytotoxicity call was “active”.
`O=C1[C@@H]2[C@@H](C(=O)N1CCO)[C@@H]1C=C[C@@H]2C1`: the cytotoxicity call is “inactive”.
The same measure for `C[C@H](CO)N1C[C@H](C)[C@@H](CN(C)S(=O)(=O)c2ccccc2F)Oc2cc(-c3ccncc3)ccc2S1(=O)=O`: “inactive”; for `COc1cc([C@@H]2c3cc4c(cc3[C@@H](O[C@@H]3O[C@@H]5CO[C@@H](C)O[C@H]5[C@H](O)[C@H]3O)[C@H]3COC(=O)[C@H]23)OCO4)cc(OC)c1O`: “active”.
With `COCC(=O)Nc1ccc2c(c1)C(=O)N(C)C[C@@H](OC)[C@@H](C)CN(C(=O)Cc1cccnc1)[C@@H](C)CO2` the entry was “inactive”; with `COc1ccc(-c2cn(CCNC(=O)[C@H](Cc3ccccc3)NS(=O)(=O)c3ccc(C)cc3)nn2)cc1OC`, “inactive”.
`C[C@H]1CCCCO[C@@H](CN(C)C(=O)Nc2ccc(C(F)(F)F)cc2)[C@@H](C)CN([C@@H](C)CO)C(=O)c2cc(NS(C)(=O)=O)ccc2O1`: the cytotoxicity call is “inactive”.
With `C[C@H](CO)N1C[C@H](C)[C@H](CN(C)C(=O)Nc2ccc(C(F)(F)F)cc2)OCCCC[C@H](C)Oc2ccc(NC(=O)C3CCCCC3)cc2C1=O` the entry was “inactive”; with `C[C@H](CO)N1C[C@H](C)[C@H](CN(C)Cc2ccc(C(F)(F)F)cc2)OCc2ccccc2-c2c(n(C)c3ccccc23)C1=O`, “inactive”; with `C=C(C)CCn1cccc1C(C)=O`, “inactive”.
On to `Cc1noc(C)c1S(=O)(=O)Nc1ccc2c(c1)C(=O)N([C@@H](C)CO)C[C@@H](C)[C@@H](CN(C)Cc1ccc(C(F)(F)F)cc1)OCCCC[C@@H](C)O2`, for which the cytotoxicity call was “inactive”.
